High-throughput results from PubChem BioAssay.
Most compounds without a hit are left out; they make up all but 3.7% or so of the library.
TCR act: activators of T cell receptors | primary human leukocytes, anti-CD3, IL-2 HTRF, 48 h | Potency, µM (doses to about 9.22 µM), usual class: activators | 330,000 tested, under 10 active
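Activity was scored as IL-2 release from primary human leukocytes given only a TCR signal (a-CD3 beads) plus compound for 48 hr. Detection used a two-antibody HTRF format read at 665nm.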
VDR inh: inhibitors of human vitamin D receptor | P11473 | VDR-SRC2-3 peptide fluorescence polarization, 2 h | Potency, µM, most hits filed as inhibitors | actives 0.93% (n = 400,000)
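After 23 nl compound addition and a short centrifugation, plates sat for 2 hours at ambient temperature; polarization of fluorescence then indicated loss of VDR binding to peptide SRC2-3.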
PLK1 PBD inh: inhibitors of human PLK1 polo-box domain binding | AID 720504 | Plk1 PBD binding of FITC phosphopeptide, fluorescence polarization | actives 2.8% (n = 360,000) | Potency, µM, most hits filed as inhibitors | P53350; further: series mostly up to about 57 µM; nearly all actives have a fitted effect of over 65% in size
Target sequence (P53350 whole entry, looked up, the tested form may be a part): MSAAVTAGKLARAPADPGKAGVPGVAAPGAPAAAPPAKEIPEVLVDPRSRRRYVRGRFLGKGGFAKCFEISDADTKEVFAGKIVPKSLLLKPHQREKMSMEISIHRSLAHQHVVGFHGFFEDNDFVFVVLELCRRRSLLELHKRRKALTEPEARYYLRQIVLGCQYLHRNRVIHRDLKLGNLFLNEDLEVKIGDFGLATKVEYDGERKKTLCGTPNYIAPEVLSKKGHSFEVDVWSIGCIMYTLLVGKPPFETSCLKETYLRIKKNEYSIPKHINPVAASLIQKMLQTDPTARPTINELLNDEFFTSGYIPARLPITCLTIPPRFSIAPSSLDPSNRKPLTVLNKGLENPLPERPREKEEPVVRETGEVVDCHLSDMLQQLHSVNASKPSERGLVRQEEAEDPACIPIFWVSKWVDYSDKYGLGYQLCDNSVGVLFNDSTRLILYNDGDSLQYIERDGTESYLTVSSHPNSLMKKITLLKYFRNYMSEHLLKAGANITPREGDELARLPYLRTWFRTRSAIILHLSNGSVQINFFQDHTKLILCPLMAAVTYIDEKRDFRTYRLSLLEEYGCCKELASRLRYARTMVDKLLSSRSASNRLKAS
FEN1 inh: human FEN1 inhibition. AID 588795. Recombinant FEN1 flap cleavage, fluorescence, 15 min. Potency, µM (doses to about 114 µM), usual class: inhibitors. P39748. actives 0.35% (n = 390,000); further: nearly all actives have a fitted effect of over 65% in size
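Recombinant FEN1 (10 nM) was preincubated with pin-transferred compounds for 15 min at room temperature, then flap DNA substrate (50 nM final) was added. Plates were read at 0 and 15 min, and normalized concentration–response data were fitted to a four-parameter Hill equation.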
PI5P4Ka inh: PI5P4K alpha (human) kinase inhibition | PI5P4Kalpha enzyme, ADP-Glo luminescence, 60 min; active compounds read low | max response, % | actives 1.2% (n = 330,000) | AID 652105; active means max response of -50% or lower; inconclusive means between -30% and -50%; inactive means -30% or higher; further: value at the top dose of about 77 µM
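Quantitative HTS of the MLSMR library against PI5P4Kalpha with substrate. ATP added last at 5 microM final; room temperature, 60 minutes. Remaining ATP depleted, ADP converted and read as luminescence.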
WRN helicase inh: blocks human WRN helicase | Q14191 | WRN helicase unwinding, fluorescent forked duplex, kinetic | Potency, µM (highest dose often 114 µM), actives largely listed as inhibitors | actives 0.46% (n = 360,000) | AID 651768; further: nearly all actives have a fitted effect of over 55% in size
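Enzyme (20 nM final) and test compound sit together 15 min at room temperature before substrate addition. Substrate is a single-forked duplex oligonucleotide (100 nM) labelled with fluorophore and quencher, with 2 mM ATP; helicase unwinding raises red fluorescence, read kinetically.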
Numbers stand for hits; - = inactive; ? = inconclusive; . = no result shown; ! = a repeat was not active; [ ] = remark or other dose. Unless noted, the call rests on the fitted dose curve; in most records, active means well fitted curve in the direction sought with a large enough effect; inconclusive means small, poorly fitted or top-dose-only effect, or another doubt; inactive means no such curve, though single readings can be large; an effect the other way counts as inactive or inconclusive.

SMILES	TCR act	VDR inh	PLK1 PBD inh	FEN1 inh	PI5P4Ka inh	WRN helicase inh
CCOC(=O)c1cc(-c2ccccc2)nn1Cc1ccccc1	.	-	.	-	.	.
CC1=C(C(N)=O)C(c2cccc(Br)c2)n2nc(SCc3ccccc3)nc2N1 (centres undefined)	.	-	.	-	.	.
COc1ccc(CCNC(=O)CCn2c(=O)c3ccccc3n(Cc3ccccc3)c2=O)cc1OC	.	-	.	-	.	.
C=CCn1c(=O)[nH]c2nc3cc(N=CN(C)C)c(C)cc3nc2c1=O	-	-	?	-	-	-
O=C1C=CC2=C3c4cc(O)c(O)cc4C[C@]3(O)COC2=C1	.	11µM	.	.	.	.
CC1=CC(=O)C2=C(C)C[C@@H]3OC(=O)[C@@H](C)[C@H]3C=C12	.	-	.	.	.	.
COc1ccc(OC)c(CCNC(=O)c2cnn(-c3ccccc3Cl)c2C2CCN(C(=O)OC(C)(C)C)CC2)c1	.	-	.	-	.	.
Cc1cccc(C(=O)Nc2cc3c(cc2N2CCCCC2)n(C)c(=O)n3C)c1	.	-	.	-	.	.
CC(C)(C)n1ncc2c(=O)n(Cc3ccc(Cl)c(SC(F)(F)F)c3)cnc21	.	.	.	-	.	.
CSc1ccc(C2N=C(c3ccccc3)NO2)cc1 (centres undefined)	-	-	-	-	-	-
CC(C)(C)n1ncc2c(=O)n(Cc3cccc(OC(F)F)c3)cnc21	.	.	.	-	.	.
COc1ccc(N2CCN(Cc3nc4c(c(=O)[nH]c(=O)n4C)n3Cc3ccccc3C)CC2)cc1	.	-	.	-	.	.
O=C1c2ccccc2C(=O)N1C1C=CC=CC=C1	.	.	30µM	.	-	-
CCCCCCCCCCCCCCCC(=O)N[C@@H](COP(=O)(O)O)C(=O)O	.	13µM	.	.	.	.
CCC(C)C1NC(=O)C(Cc2ccc(O)cc2)NC(=O)C(N)CSSCC(C(=O)N2CCCC2C(=O)NC(CC(C)C)C(=O)NCC(N)=O)NC(=O)C(CC(N)=O)NC(=O)C(CCC(N)=O)NC1=O (centres undefined)	.	13µM!	.	.	.	.
CSCC[C@H](NC(=O)COc1cc2c(c3oc(=O)c(C)c(C)c13)CCC(C)(C)O2)C(=O)O	-	-	30µM	-	-	-
CCOc1ccc(-n2c(SCC(=O)N3CCc4ccccc43)nc3c([nH]c4ccccc43)c2=O)cc1	.	-	.	-	.	.
COc1ccc(C(C#N)=C2C=CC(=NO)C(C)=C2Cl)cc1	-	?	-	-	-	-
Cc1ccc(-n2c(CCC(=O)O)ccc2-c2cccs2)cc1Cl	.	?	.	-	.	.
CCCCNC(=O)c1sc2ncnc(N3CCc4ccccc4C3)c2c1C	.	?	26.7µM	?	.	-
Cc1cccc(C(=O)N2[C@@H](C(C)C)COc3cc(Br)ccc3S2(=O)=O)c1	-	?	21µM	-	-	-
O=C1C(O)=C(O)C(=O)c2ccccc21	-	8.91µM	-	?	-	-
Cc1ccccc1OCC(=O)N/N=C/c1ccc(N2CCOCC2)o1	-	40µM	?	-	-	-
CC(C)CC(=O)N1C/C=C\C[C@@H](c2ccc(Cl)cc2)N(Cc2ccc(Cl)cc2)C(=O)[C@@H]1Cc1ccccc1	.	.	.	-	.	.
Cc1ccc(CN2CCC(NC(=O)c3ccccc3)CC2)cc1	-	-	30µM	-	-	-
SMILES	TCR act	VDR inh	PLK1 PBD inh	FEN1 inh	PI5P4Ka inh	WRN helicase inh
CC1C(=O)N(Cc2cn(CCC3OCCO3)nn2)CCS(=O)(=O)N1Cc1ccc(-c2ccc(F)cc2)cc1 (centres undefined)	.	.	5.3µM	.	-	-
O=C(/C=C/c1ccc(Cl)cc1)NC(=S)Nc1ccc(C(=O)O)cc1	-	-	30µM	-	-	-
CN1/C(=C/c2cccc[n+]2C)Sc2ccccc21	-	-	-	45µM	-	-[11.6 µM]
O=C(OCCCN1C(=O)c2ccccc2C1=O)c1ccco1	-	-	27µM	-	-	-
Cc1ccc(S(=O)(=O)N2CCN(c3nc(-c4cncn4C)nc4ccccc34)CC2)cc1	.	-	.	-	.	.
Cc1c(C(=O)O)c(O)cc2c1C(=O)c1c(O)c([C@H]3O[C@H](CO)[C@@H](O)[C@H](O)[C@H]3O)c(O)c(O)c1C2=O	.	-	.	50.1µM	.	.
O=c1cc(CO)oc(C(Nc2ccccn2)c2cccc(F)c2)c1O (centres undefined)	-	15.8µM	23.8µM	-	-	-
CC(C)Cn1c(N)c(C(=O)COC(=O)c2cc(-c3ccco3)nc3ccccc23)c(=O)n(C)c1=O	-	?	?	?	-97	?
COc1cccc(-c2nc(CS(=O)(=O)CC(=O)NC3CCC(C)CC3)c(C)o2)c1 (centres undefined)	-	?	24µM	-	-	-
CCN(c1ccc(OC)cc1)S(=O)(=O)c1nnc(NC(=O)COc2ccc(F)cc2)s1	-	-	27µM	-	?	-
O=C(O)CCN1C(=O)/C(=C\c2cccc(OCc3ccccc3)c2)SC1=S	-	?	18.9µM	-	-	-
COc1ccc(CCNC(=O)c2ccc3c(c2)N(Cc2cc(C)ccc2C)C(=O)c2ccccc2S3=O)cc1OC (centres undefined)	.	-	.	-	.	.
O=C(O)c1cccc(S(=O)(=O)NCCC(c2ccccc2)c2ccccc2)c1	.	-	-	-	-	-
C=CCn1c(SCC(C)=O)nc2scc(-c3ccco3)c2c1=O	-	79µM	?	?	-55	?
CCS(=O)(=O)c1ncc(Cl)c(C(=O)N2CCN(c3ccc(OC)cc3)CC2)n1	.	?	.	-	.	.
CCN(CC)c1ccc2c(-c3ccc(S(=O)(=O)O)cc3S(=O)(=O)[O-])c3ccc(=[N+](CC)CC)cc-3oc2c1	-	40µM	6.7µM	?	-51	.
COc1cccc(CNC(=O)Cn2ncn3nc(-c4cccs4)cc3c2=O)c1OC	.	-	.	-	.	.
NC(=O)c1cc2ccc(O)cc2oc1=NCc1ccccc1	-	-	12µM	-	.	-
Cc1ccc(NC(=O)CSc2nc(=O)n(Cc3ccccn3)c3c2CCC3)cc1F	.	-	.	-	.	.
COC(=O)c1ccc2c(=O)n(CCCCCC(=O)NCCc3ccccc3)c(=O)[nH]c2c1	.	-	.	-	.	.
COC(=O)Cn1c(Cc2ccccc2)nc2ccccc21	-	-	6µM	-	-	-
N#C/C(=C\c1ccc(N2CCOCC2)o1)c1ccccc1	-	-	-	-	.	-
O=C(/C=C/c1ccc(O)c(O)c1)NC(=O)c1ccccc1O	-	-	-	?	?	56µM
Cc1ccc(CNC(=O)CCCC(=O)Nc2cc(C)on2)cc1	-	?	15µM	-	-	-
CCOC(=O)c1cnc2c(Cl)cc(Cl)cc2c1NCCCN1CCOCC1	-	-	13µM	-	-	-
SMILES	TCR act	VDR inh	PLK1 PBD inh	FEN1 inh	PI5P4Ka inh	WRN helicase inh
COC(=O)c1sc(-c2ccc(Cl)cc2)cc1NC(=O)CSCC(=O)O	-	-	-	-	-53	-
CCOc1ccccc1-c1noc(CSc2nnc(-c3ccccc3)n2-c2cccc(C)c2)n1	.	-	.	-	.	.
Cc1oc(-c2ccc(-c3ccccc3)cc2)nc1CN(C)C1CCOC1 (centres undefined)	-	-	24µM	-	-	-
Cc1cc(C)nc(N/N=C/C2=C(N3CCOCC3)C(=C/c3ccccc3)/CC2)n1	-	-	-	?	-	-
CCOC(=O)c1c(C)oc2ccc(OCc3cc(C(=O)OC)oc3C)cc12	-	-	27µM	-	-	-
Cc1cc(-c2ccc(C)c(S(=O)(=O)N3CCN(c4cccc(C(F)(F)F)c4)CC3)c2)on1	.	-	.	-	.	.
COc1ccc(N2CC(O)=C(c3n(C)c4ccccc4[n+]3C)C2=N)cc1	-	-	27µM	-	-	-
